# From PubChem BioAssay
# Many of the other results were omitted from the sample, so hits are more common in it than they were.
# Gal4-VP16 FLuc = counter-screen for ROR gamma inhibitors: Gal4-VP16 reporter; Drosophila S2 Gal4-VP16 UAS-luciferase, luminescence, 20 h; Potency, µM (series often up to 53.6 µM), inactives show at the top dose activity, negative = inhibition, hits mostly inhibitors; AID 2546; 310,000 compounds, 3.5% hits;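 also: Gal4-VP16 expression switched on by copper sulfate through the metallothionein promoter; potency is read from the fitted curve at half-maximal effect; % is scaled to controls: 0 for no effect and ±100 for the full control effect; nearly all actives have a fitted effect of over 50% in size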
# RORg inh = inhibitors of mouse ROR gamma transcriptional activity | Drosophila S2 Gal4-RORgamma UAS-luciferase reporter, 20 h | Potency, µM (doses to about 53.6 µM), for inactives: top-dose activity change, negative = inhibition, actives largely listed as inhibitors | 310,000 compounds, 5.4% hits; also: potency is read from the fitted curve at half-maximal effect; % is scaled to controls: 0 for no effect and ±100 for the full control effect; nearly all actives have a fitted effect of over 60% in size
#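 ROR gamma transcriptional activity was tracked as Gal4-UAS luciferase output in stably transfected Drosophila Schneider cells, with compound added 1 hr before 700 uM copper sulfate induction and a 20 hr ambient-temperature incubation.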
# ERG-DNA inh = ERG Ets/DNA interaction inhibition | P11308 | fluorescence polarization, His-ERG Ets domain / labelled DNA | Potency, µM (top dose mostly 76.9 µM), for the others: top-dose FP activity, negative = inhibition, actives largely listed as inhibitors | 370,000 compounds, 0.028% hits; active = well fitted inhibition curve with a large enough effect in the polarisation, with a control signal flat; inconclusive = small, poorly fitted or top-dose-only effect, or effect the other way, or a change in a side signal; inactive = no such curve, though single readings can be large or run the other way; the % refers to the polarisation;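 also: polarization taken with two DNA probes labelled with fluorescein and Texas red; potency is read from the fitted curve at half-maximal effect; % of control where 0% means no effect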
# Target sequence (P11308 whole entry, looked up, the tested form may be a part): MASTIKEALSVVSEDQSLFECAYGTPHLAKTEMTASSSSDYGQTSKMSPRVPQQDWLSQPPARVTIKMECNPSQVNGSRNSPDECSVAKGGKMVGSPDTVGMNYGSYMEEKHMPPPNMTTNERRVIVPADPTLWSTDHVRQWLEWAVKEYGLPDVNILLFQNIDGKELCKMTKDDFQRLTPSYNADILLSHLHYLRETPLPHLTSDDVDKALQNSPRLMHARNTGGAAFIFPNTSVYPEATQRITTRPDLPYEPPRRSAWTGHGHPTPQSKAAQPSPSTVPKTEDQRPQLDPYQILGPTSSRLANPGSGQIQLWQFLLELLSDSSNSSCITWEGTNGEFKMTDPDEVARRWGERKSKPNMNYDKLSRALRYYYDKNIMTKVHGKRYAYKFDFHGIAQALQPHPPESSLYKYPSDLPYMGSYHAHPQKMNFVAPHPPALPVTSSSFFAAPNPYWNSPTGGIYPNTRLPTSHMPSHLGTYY
#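 His-tagged ERG Ets domain (1 uM in the protein solution; 300mM KCl, 50mM Tris-HCl, 1mM EDTA, 1mM DTT, pH 7.5) received compound, then a probe mix of 5 nM fluorescein-DNA and 100nM Texas-615-DNA. Fluorescence polarization was read for both dyes.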
# Giardia killer = kills Giardia lamblia | AID 540267 | activity change, % at 7.66 µM, hits read low | 340,000 compounds, 0.15% hits | Giardia lamblia trophozoite viability; in the data active = activity change below about -80%; inconclusive = between about -30% and that limit;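 also: parasites exposed to compound for two days anaerobically before the ATP read; % is scaled to controls: 0 for no effect and ±100 for the full control effect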
#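 Giardia lamblia trophozoites (100 cells/well) were incubated with compounds for 48 h at 37 deg C under anaerobic conditions. Viability was read as ATP content by one-step luminescence after 15-30 min at room temperature.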
# Integrin act MD = activators of alpha7 integrin expression for muscular dystrophy | alpha7betagal myoblasts, beta-gal FDG fluorescence, 48 h | Potency, µM (highest dose often 38.3 µM), inactives show top-dose activation, actives largely listed as activators | 350,000 compounds, 0.064% hits | AID 624291;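 also: potency is read from the fitted curve at half-maximal effect; 100% = response of the positive control SU9516; nearly all actives have a fitted effect of over 60% in size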
#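 Alpha7betagal+/- myoblasts (passage 13) were plated 16-24 hr, then exposed to compounds (1:260 dilution of DMSO stock) for 48 hours at 37C. After MPER lysis, β-galactosidase reporter activity was read as FDG fluorescence (ex 480/em 540) after 30 minutes.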
# Active calls of the source: *; ? = inconclusive; . = no result given; [ ] = remark or other dose. Unless noted, calls follow the shape of the dose curve; as a rule, active = well fitted curve in the direction sought with a large enough effect; inconclusive = small, poorly fitted or top-dose-only effect, or another doubt; inactive = no such curve, though single readings can be large; an effect the other way counts as inactive or inconclusive.
SMILES,Gal4-VP16 FLuc,RORg inh,ERG-DNA inh,Giardia killer,Integrin act MD
O=S1(=O)C2CC3OC2(CC3c2ccc(F)cc2)CN1Cc1ccc(Cl)cc1 (centres undefined),-28.1%,?,.,-2.5,.
Cc1ccc(NC(=S)NC(=O)c2ccc(Br)o2)c(C)c1,?,2.24µM*,-9.3%,-13.5,-32.4%
Cc1ccc(OCC(=O)N/N=C\c2ccc(C)o2)c([N+](=O)[O-])c1,8.4%,8.0%,2.2%,8.4,-40.5%
O=C(/C=C/c1ccc([N+](=O)[O-])cc1)c1cccs1,4.4%,0.6%,3.6%,-19.1,-37.7%
O=C(NNC(=S)Nc1ccccc1)C1CCCCC1,-4.2%,-34.2%,-5.3%,8.0,4.7%
CCCCOC(=O)c1ccc(NC(=S)NC(=O)c2c(Br)c(C)nn2C)cc1,12.6µM*,15.8µM*,13.7%,-14.8,21.7%
CSCCC(NS(=O)(=O)c1ccc(Cl)cc1)C(=O)OCC(=O)c1c(C)[nH]c2ccccc12 (centres undefined),15.8µM*,?,-11.0%,-3.3,-20.3%
CCOc1cc2[nH]c(=S)n(C3CCN(Cc4ccccc4)CC3)c(=O)c2cc1OCC,?,?,-14.8%,10.1,-23.7%
Cc1cccc2nc(CSc3nnc4ccccn34)cn12,?,11.2µM*,-1.2%,-12.2,-3.6%
O=C(Nc1cccc(Cl)c1)c1ccc(F)c(S(=O)(=O)NCc2cccs2)c1,20µM*,14.9%,-7.7%,-4.0,-38.1%
Cc1ccc(-c2nc3cc(N)ccc3o2)c(C)c1,-23.0%,11.2µM*,11.1%,-2.1,24.2%
Cc1ccnc(SCC(=O)c2cccc([N+](=O)[O-])c2)n1,-5.6%,-6.7%,-5.3%,11.2,7.9%
Cc1ccc2c(c1[N+](=O)[O-])C(=O)c1ccccc1C2=O,?,-0.3%,.,.,.
Cc1nn(-c2ccccc2)c(C)c1/C=N/n1c(-c2ccncc2)n[nH]c1=S,0.7%,-28.4%,-2.4%,-12.8,-23.8%
CCN(CC)S(=O)(=O)c1ccc(N/N=C/c2cc(OC)ccc2O)nc1,11.2µM*,4.47µM*,-3.4%,16.1,-20.4%
O=C1CCCC(O)=C1N=Nc1ccc(C(=O)O)cc1,-2.2%,-24.1%,28.2µM*,-0.3,?
O=[N+]([O-])c1ccc(Cl)cc1Sc1cccc2cccnc12,-7.6%,-1.1%,-8.1%,-10.8,-5.5%
COc1ccc(CCNC(=O)CCS(=O)(=O)c2cc3c(cc2Cl)NC(=O)CO3)cc1OC,.,.,-2.2%,.,.
COc1ccc(-c2cc(-c3ccccc3O)[nH]n2)cc1,15.8µM*,6.31µM*,-1.5%,7.6,11.8%
Cc1cc(NC(=O)CCCN2C(=O)/C(=C\c3cccs3)SC2=S)no1,12.6µM*,-43.8%,4.6%,13.6,2.8%
CCN(CC)CC(=O)Nc1sc(C)cc1C(=O)c1ccc(C)cc1,6.31µM*,3.16µM*,5.8%,-21.0,-19.8%
S=C(Nc1ccccc1)Nc1nccs1,-12.6%,4.4%,3.5%,-22.8,9.6%
Cc1noc(C)c1-c1ccc2ncnc(NCc3ccccc3Cl)c2c1,5.2%,-32.2%,.,.,.
CSCCC(NC(=O)C1CCC(C)CC1)C(=O)OCC(=O)c1ccc(Cl)cc1 (centres undefined),3.98µM*,6.8%,0.3%,-4.9,7.9%
O=C(NCc1n[nH]c(=S)n1Cc1ccccc1)c1ccccc1,3.6%,?,11.6%,5.1,20.2%
SMILES,Gal4-VP16 FLuc,RORg inh,ERG-DNA inh,Giardia killer,Integrin act MD
COc1ccc(C(=O)c2coc3c2C(=O)C(=O)c2ccccc2-3)cc1,?,11.2µM*,4.8%,4.0,-39.5%
Cc1ccc(-n2nnnc2CNC(=O)c2ccccc2S(C)(=O)=O)cc1C,.,.,-4.6%,.,.
NC(=O)COc1ccc(C(=O)NCC2(N3CCOCC3)CCCCC2)cc1,.,.,-1.2%,11.6,-35.1%
COc1ccc([C@]23Cc4cc(OC)c(OC)cc4C(O2)c2c(c4ccccc4oc2=O)O3)cc1,7.5%[10 µM],3.1%[10 µM],.,.,.
Cc1ccccc1NC(=S)NCc1ccc2[nH]c3c(c2c1)CCCC3,3.55µM*,1.58µM*,-4.4%,-1.2,-11.5%
COc1ccc2[nH]c(C)c(CCNC(=S)Nc3ccccc3OC)c2c1,-1.1%,10µM*,0.4%,-15.5,?
O=C(NCc1ccc2c(c1)OCO2)c1nc(S(=O)(=O)Cc2ccccc2F)ncc1Cl,3.55µM*,7.08µM*,-0.8%,?,-77.1%
Cc1ccccc1Sc1ncnc2onc(C)c12,?,7.08µM*,3.2%,9.0,-41.6%
CCS(=O)(=O)c1ncc(Cl)c(C(=O)Nc2ccc(S(=O)(=O)N3CCCC(C)C3)cc2)n1 (centres undefined),3.55µM*,?,22.4%,-9.4,-74.8%
